Results as given in the supplement of paper PMC6555819.

Key:
Test in all cases: PBM binding z-score (relative to random genomic background probes); higher = stronger binding; sequences stand for … in GC…GCGATTGACAGCGTAGAATGAAGG
[1] = test system: PPARg:RXRa IVT, anti-PPARg (NR concentration 270 nM, RXRa partner concentration 90 nM)
Method in brief: (§1)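 Custom Agilent 4×180K protein-binding microarrays carried double-stranded probes. Their 34-nt variable regions held direct-repeat seeds, single-nucleotide variants, half-site ablations and random human genomic background sequences. Arrays were incubated 1 h with ligand-free nuclear receptor dimers in PBS pH 7.4, 2% milk, 0.02% Triton X-100, 1 mM DTT, 0.2 mg/mL BSA and 0.4 mg/ml salmon testes DNA. Antibodies against each partner (one per run) detected binding, and scanned fluorescence was regression-normalized. Binding z-scores use random background probes as reference.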

[2] = test system: PPARg DBDmut:RXRa IVT, anti-PPARg (DBD mutation: PPARg1 K132A/R137A, NR concentration 270 nM, RXRa partner concentration 90 nM)
Method in brief: as §1

[3] = test system: PPARg DBDmut IVT, anti-PPARg (DBD mutation: PPARg1 K132A/R137A, NR concentration 270 nM)
Method in brief: as §1

[4] = test system: PPARg homodimer (NR concentration 180 nM)
Method in brief: as §1

[5] = test system: PXR:RXRa (NR concentration 270 nM, RXRa partner concentration 90 nM)
Method in brief: as §1

[6] = test system: PXR homodimer (NR concentration 270 nM)
Method in brief: as §1

[7] = test system: RARa:RXR (NR concentration 270 nM, RXRa partner concentration 90 nM)
Method in brief: as §1

[8] = test system: RARa homodimer (NR concentration 270 nM)
Method in brief: as §1

[9] = test system: RARb:RXRa (NR concentration 270 nM, RXRa partner concentration 90 nM)
Method in brief: as §1

[10] = test system: RARb homodimer (NR concentration 270 nM)
Method in brief: as §1

AGTCAAAGTTTATCTAGGTAACGTAAGATATGCT
PBM binding z-score [1]: 4.84 | PBM binding z-score [2]: 1.23 | PBM binding z-score [3]: 1.54 | PBM binding z-score [4]: -0.0246 | PBM binding z-score [5]: 0.694 | PBM binding z-score [6]: 0.675 | PBM binding z-score [7]: 0.503 | PBM binding z-score [8]: 0.429 | PBM binding z-score [9]: 1.93 | PBM binding z-score [10]: 0.612

GCTGCTAGGTCAACTGATGGTCATCTAAAGCTCG
PBM binding z-score [1]: 4.36 | PBM binding z-score [2]: 0.236 | PBM binding z-score [3]: 0.14 | PBM binding z-score [4]: 2.42 | PBM binding z-score [5]: 2.17 | PBM binding z-score [6]: -0.491 | PBM binding z-score [7]: 3.74 | PBM binding z-score [8]: 0.102 | PBM binding z-score [9]: 4.32 | PBM binding z-score [10]: 3.66

TTGCCAAGGTGAAAGGTCGTTGATGCACGCCTTG
PBM binding z-score [1]: 4.55 | PBM binding z-score [2]: -0.0211 | PBM binding z-score [3]: -0.745 | PBM binding z-score [4]: 1.54 | PBM binding z-score [5]: 4 | PBM binding z-score [6]: -0.137 | PBM binding z-score [7]: 5.68 | PBM binding z-score [8]: -0.379 | PBM binding z-score [9]: 3.06 | PBM binding z-score [10]: 2.56

CCTTACGGGTCACTCCAGGTCATAGCATCGGAGT
PBM binding z-score [1]: 4.39 | PBM binding z-score [2]: -0.278 | PBM binding z-score [3]: -0.144 | PBM binding z-score [4]: 2.14 | PBM binding z-score [5]: 6.17 | PBM binding z-score [6]: 1.15 | PBM binding z-score [7]: 4.49 | PBM binding z-score [8]: 0.835 | PBM binding z-score [9]: 4.25 | PBM binding z-score [10]: 4.42

CGTCCAAGGTCAAGGTCAATGAAAGAGACTCGAA
PBM binding z-score [1]: 5.34 | PBM binding z-score [2]: 2.6 | PBM binding z-score [3]: 2.44 | PBM binding z-score [4]: 4.82 | PBM binding z-score [5]: 5.3 | PBM binding z-score [6]: 1.41 | PBM binding z-score [7]: 5.88 | PBM binding z-score [8]: 3.2 | PBM binding z-score [9]: 5.75 | PBM binding z-score [10]: 4.92

TAGCCTAGTTCATGCGGGCCAGTATAGTGTCGGC
PBM binding z-score [1]: 0.949 | PBM binding z-score [2]: -0.253 | PBM binding z-score [3]: -0.528 | PBM binding z-score [4]: -0.545 | PBM binding z-score [5]: 0.59 | PBM binding z-score [6]: 0.113 | PBM binding z-score [7]: -0.185 | PBM binding z-score [8]: -0.774 | PBM binding z-score [9]: 1.05 | PBM binding z-score [10]: 0.519

TAGCCGAGGTCATTCAGGGGCCAGTATAGAAAGC
PBM binding z-score [1]: 3.9 | PBM binding z-score [2]: 1.06 | PBM binding z-score [3]: 1.57 | PBM binding z-score [4]: 4.27 | PBM binding z-score [5]: 5.92 | PBM binding z-score [6]: 2.27 | PBM binding z-score [7]: 6.51 | PBM binding z-score [8]: 0.64 | PBM binding z-score [9]: 5.27 | PBM binding z-score [10]: 4.49

TATTCAGGGTCAAAGGCCAGAGTACGAATGTCGA
PBM binding z-score [1]: 5.28 | PBM binding z-score [2]: 4.08 | PBM binding z-score [3]: 6.08 | PBM binding z-score [4]: 3.43 | PBM binding z-score [5]: 4.67 | PBM binding z-score [6]: 0.543 | PBM binding z-score [7]: 6.17 | PBM binding z-score [8]: 1.17 | PBM binding z-score [9]: 4.83 | PBM binding z-score [10]: 3.61

ATCGAAAGGTCTAAGGTGAGTATACCCACCCGAA
PBM binding z-score [1]: 1.2 | PBM binding z-score [2]: 0.696 | PBM binding z-score [3]: 0.446 | PBM binding z-score [4]: 0.384 | PBM binding z-score [5]: 0.515 | PBM binding z-score [6]: 0.247 | PBM binding z-score [7]: 1.35 | PBM binding z-score [8]: 0.59 | PBM binding z-score [9]: 1.53 | PBM binding z-score [10]: 1.08

CGTCAAAGTTCAACTGAGGTAACGTAAAGCACGC
PBM binding z-score [1]: 2.31 | PBM binding z-score [2]: 0.285 | PBM binding z-score [3]: 0.242 | PBM binding z-score [4]: 3.03 | PBM binding z-score [5]: 5.86 | PBM binding z-score [6]: 4.5 | PBM binding z-score [7]: 4.36 | PBM binding z-score [8]: 1.6 | PBM binding z-score [9]: 5.41 | PBM binding z-score [10]: 4.06

CGAACTAGGTCAAGGCCAGTGAATCTCCGCACGC
PBM binding z-score [1]: 8.42 | PBM binding z-score [2]: 3.5 | PBM binding z-score [3]: 2.31 | PBM binding z-score [4]: 1.99 | PBM binding z-score [5]: 1.35 | PBM binding z-score [6]: -0.029 | PBM binding z-score [7]: 2.32 | PBM binding z-score [8]: 0.0978 | PBM binding z-score [9]: 4.11 | PBM binding z-score [10]: 3.35

GCTTACAGGTCAAAGGTTATAGCATGAATAGAAT
PBM binding z-score [1]: 6.3 | PBM binding z-score [2]: 2.55 | PBM binding z-score [3]: 3.43 | PBM binding z-score [4]: 3.21 | PBM binding z-score [5]: 6.17 | PBM binding z-score [6]: 0.923 | PBM binding z-score [7]: 7.96 | PBM binding z-score [8]: 0.992 | PBM binding z-score [9]: 4.93 | PBM binding z-score [10]: 3.69

GCATATAGGTAATACAAGGTCAAAGTCCGATTGT
PBM binding z-score [1]: 4.1 | PBM binding z-score [2]: 0.883 | PBM binding z-score [3]: 0.92 | PBM binding z-score [4]: 1.97 | PBM binding z-score [5]: 4.93 | PBM binding z-score [6]: 2.12 | PBM binding z-score [7]: 4.47 | PBM binding z-score [8]: 1.17 | PBM binding z-score [9]: 2.92 | PBM binding z-score [10]: 3.79

CCTAGTTGTTCAGGAGGTCACACACCGGATATGA
PBM binding z-score [1]: 2.97 | PBM binding z-score [2]: 1.15 | PBM binding z-score [3]: 0.86 | PBM binding z-score [4]: 3.91 | PBM binding z-score [5]: 4.18 | PBM binding z-score [6]: 2.15 | PBM binding z-score [7]: 4.4 | PBM binding z-score [8]: 2.25 | PBM binding z-score [9]: 3.62 | PBM binding z-score [10]: 4.15

TATACAAGGTCAAAGGCCAGAGTACGAATGTCGA
PBM binding z-score [1]: 5.15 | PBM binding z-score [2]: 1.68 | PBM binding z-score [3]: 2.18 | PBM binding z-score [4]: 2.34 | PBM binding z-score [5]: 4.53 | PBM binding z-score [6]: 0.743 | PBM binding z-score [7]: 5.37 | PBM binding z-score [8]: 0.491 | PBM binding z-score [9]: 5.27 | PBM binding z-score [10]: 4.35

ATCGAAAGGTCGTGAGGTAAGTATACAGAAAGGC
PBM binding z-score [1]: 2.1 | PBM binding z-score [2]: 1.96 | PBM binding z-score [3]: 0.952 | PBM binding z-score [4]: 2.1 | PBM binding z-score [5]: 3.42 | PBM binding z-score [6]: 0.535 | PBM binding z-score [7]: 4.43 | PBM binding z-score [8]: 1.16 | PBM binding z-score [9]: 3.99 | PBM binding z-score [10]: 2.76

CCTTACGGGTCACGAGGTTGTAGCACGACGAGCG
PBM binding z-score [1]: 4.99 | PBM binding z-score [2]: 1.56 | PBM binding z-score [3]: -0.374 | PBM binding z-score [4]: 3.19 | PBM binding z-score [5]: 3.92 | PBM binding z-score [6]: -0.0862 | PBM binding z-score [7]: 5.55 | PBM binding z-score [8]: 0.412 | PBM binding z-score [9]: 4.42 | PBM binding z-score [10]: 3.53

CGTCCAAGGTCAGCGGGTCAGTGAAAGCGACGTG
PBM binding z-score [1]: 3.48 | PBM binding z-score [2]: -0.302 | PBM binding z-score [3]: -0.244 | PBM binding z-score [4]: 3.27 | PBM binding z-score [5]: 3.9 | PBM binding z-score [6]: 1.09 | PBM binding z-score [7]: 5.13 | PBM binding z-score [8]: 1.34 | PBM binding z-score [9]: 5.2 | PBM binding z-score [10]: 4.69

GCTGCTAGTTCAACTGATGGTCAGCTAAAGCTCG
PBM binding z-score [1]: -0.512 | PBM binding z-score [2]: -0.37 | PBM binding z-score [3]: -1.33 | PBM binding z-score [4]: -0.347 | PBM binding z-score [5]: 0.398 | PBM binding z-score [6]: -0.4 | PBM binding z-score [7]: 0.418 | PBM binding z-score [8]: -1.04 | PBM binding z-score [9]: 1.62 | PBM binding z-score [10]: 1.21

CCTACGGGGCCACGAAAGGTCATTGATTCAGTGA
PBM binding z-score [1]: 2.93 | PBM binding z-score [2]: -0.766 | PBM binding z-score [3]: -1.47 | PBM binding z-score [4]: 3.09 | PBM binding z-score [5]: 6.2 | PBM binding z-score [6]: 2.54 | PBM binding z-score [7]: 5.88 | PBM binding z-score [8]: 0.351 | PBM binding z-score [9]: 4.55 | PBM binding z-score [10]: 5.16

GGAACGAGGTCAAAGTTGATAGCATCTGTCGACG
PBM binding z-score [1]: 6.45 | PBM binding z-score [2]: 0.31 | PBM binding z-score [3]: 1.24 | PBM binding z-score [4]: 2.56 | PBM binding z-score [5]: 5.91 | PBM binding z-score [6]: 2.54 | PBM binding z-score [7]: 6.93 | PBM binding z-score [8]: 0.429 | PBM binding z-score [9]: 5.18 | PBM binding z-score [10]: 4.02

CAGCATAGGTCAGGGCCAGTATAGGAGGAACGTT
PBM binding z-score [1]: 1.1 | PBM binding z-score [2]: -0.177 | PBM binding z-score [3]: -0.223 | PBM binding z-score [4]: 1.42 | PBM binding z-score [5]: 1.36 | PBM binding z-score [6]: 0.189 | PBM binding z-score [7]: 2.17 | PBM binding z-score [8]: 0.463 | PBM binding z-score [9]: 3.89 | PBM binding z-score [10]: 3.19

CCTAGTGGGCCAAGGTCATTGATCAGTCAAAGCA
PBM binding z-score [1]: 4.38 | PBM binding z-score [2]: -0.821 | PBM binding z-score [3]: -0.95 | PBM binding z-score [4]: 2.36 | PBM binding z-score [5]: 3.66 | PBM binding z-score [6]: 1.8 | PBM binding z-score [7]: 3.56 | PBM binding z-score [8]: 0.113 | PBM binding z-score [9]: 3.36 | PBM binding z-score [10]: 3.28

CCTAGTTGGTCAAGGTCACATACGCTATAGGTAC
PBM binding z-score [1]: 3.3 | PBM binding z-score [2]: 1.13 | PBM binding z-score [3]: 1 | PBM binding z-score [4]: 3.03 | PBM binding z-score [5]: 4.1 | PBM binding z-score [6]: 2.39 | PBM binding z-score [7]: 4.46 | PBM binding z-score [8]: 2.55 | PBM binding z-score [9]: 3.95 | PBM binding z-score [10]: 4.15
